# Results reported in PubChem BioAssay AID651928 (Vanderbilt Specialized Chemistry Center, 2012).
# Active and inactive are the calls of the source. How the calls were made is not given here.
# Biological target: Histone deacetylase 4 (Homo sapiens) (UniProt P56524)
# Experiment: recombinant HDAC4 deacetylase inhibitors – biochemical, HDAC isoform panel, selectivity assay for E-cadherin restoration project, profiling panel (AID 651928)
# Chain of Histone deacetylase 4 (Homo sapiens) (P56524 whole entry, looked up, canonical isoform): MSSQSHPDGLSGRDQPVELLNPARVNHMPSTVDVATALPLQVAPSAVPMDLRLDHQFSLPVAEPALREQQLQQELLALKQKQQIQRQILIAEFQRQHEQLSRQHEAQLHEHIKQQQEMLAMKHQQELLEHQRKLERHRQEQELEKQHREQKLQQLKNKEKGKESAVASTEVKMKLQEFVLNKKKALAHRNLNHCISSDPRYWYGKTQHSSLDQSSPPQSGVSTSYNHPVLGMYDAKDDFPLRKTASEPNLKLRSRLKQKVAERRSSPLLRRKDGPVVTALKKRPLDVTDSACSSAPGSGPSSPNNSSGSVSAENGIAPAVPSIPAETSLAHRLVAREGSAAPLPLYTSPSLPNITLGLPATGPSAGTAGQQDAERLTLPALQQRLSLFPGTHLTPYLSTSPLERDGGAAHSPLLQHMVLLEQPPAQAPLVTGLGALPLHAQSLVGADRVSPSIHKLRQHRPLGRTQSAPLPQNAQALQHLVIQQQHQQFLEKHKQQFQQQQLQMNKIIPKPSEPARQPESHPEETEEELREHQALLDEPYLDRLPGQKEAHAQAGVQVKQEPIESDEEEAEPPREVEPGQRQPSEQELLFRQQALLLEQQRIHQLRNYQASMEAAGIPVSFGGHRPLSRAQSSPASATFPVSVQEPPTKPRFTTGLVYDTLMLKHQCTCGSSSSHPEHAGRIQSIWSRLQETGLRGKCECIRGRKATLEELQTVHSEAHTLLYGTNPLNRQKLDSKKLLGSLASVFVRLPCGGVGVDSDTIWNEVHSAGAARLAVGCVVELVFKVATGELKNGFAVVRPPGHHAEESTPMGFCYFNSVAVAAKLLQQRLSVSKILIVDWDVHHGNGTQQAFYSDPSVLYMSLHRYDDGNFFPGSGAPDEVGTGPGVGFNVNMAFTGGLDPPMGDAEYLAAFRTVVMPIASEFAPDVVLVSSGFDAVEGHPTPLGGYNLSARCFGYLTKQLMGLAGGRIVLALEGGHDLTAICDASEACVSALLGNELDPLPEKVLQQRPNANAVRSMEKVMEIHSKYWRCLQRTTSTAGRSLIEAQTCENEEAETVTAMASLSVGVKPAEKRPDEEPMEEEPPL
smiles,measurement,value
O=C(NCCCNC(=O)c1ccc[nH]c1=O)c1cc(-c2ccccc2)on1,outcome,inactive
